High-throughput results from PubChem.
Rows were chosen to be rich in hits. Some 7.5% of all compounds tested hit in one or more screens of this group.
B2AR arrestin = qHTS assay of beta-arrestin-biased ligands of beta2-adrenergic receptor; Beta-2 adrenergic receptor (Homo sapiens), P07550; beta-arrestin recruitment to beta2AR, cell-based reporter; Potency, µM (series often up to 46.1 µM), for the others: at the top dose activation, hits mostly activators; 330,000 tested, 0.02% active; AID 492947, 2010;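 further: potency means the concentration at half of the fitted maximal effect; 0% = DMSO controls and full agonism = EC100 isoproterenol or metaproterenol; nearly all actives have a fitted effect of over 65% in size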
TSHR antag = Antagonists of the Thyroid Stimulating Hormone Receptor: HTS campaign. TSHR-expressing cells, TSH-stimulated cAMP HTRF, 2 h; hits give low values. activity change, negative = inhibition, % at 11.5 µM. 330,000 tested, 0.2% active. AID 504810, 2011;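 active means activity change below a set negative limit, meaning inhibition stronger than a set level, cut at about -70% in these data; inconclusive means activity change between two set negative limits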
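Freshly harvested TSHR cells receive pin-tooled compound, then EC80 TSH at 4nM final. After 2 hours at 37 deg C, antibody in lysis buffer and cAMP-d2 are added; 30 minutes at ambient temperature precede the HTRF read.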
RORgamma inh = qHTS for inhibitors of ROR gamma transcriptional activity; Nuclear receptor ROR-gamma (Mus musculus), P51450; Drosophila S2 Gal4-RORgamma UAS-luciferase reporter, 20 h; Potency, µM (top dose mostly 53.6 µM), for inactives: at the top dose activity change, negative = inhibition, usual class: inhibitors; 310,000 tested, 5.4% active; AID 2551, 2010; further: potency means the concentration at half of the fitted maximal effect; nearly all actives have a fitted effect of over 60% in size
Target sequence (P51450 whole entry, looked up, the tested form may be a part): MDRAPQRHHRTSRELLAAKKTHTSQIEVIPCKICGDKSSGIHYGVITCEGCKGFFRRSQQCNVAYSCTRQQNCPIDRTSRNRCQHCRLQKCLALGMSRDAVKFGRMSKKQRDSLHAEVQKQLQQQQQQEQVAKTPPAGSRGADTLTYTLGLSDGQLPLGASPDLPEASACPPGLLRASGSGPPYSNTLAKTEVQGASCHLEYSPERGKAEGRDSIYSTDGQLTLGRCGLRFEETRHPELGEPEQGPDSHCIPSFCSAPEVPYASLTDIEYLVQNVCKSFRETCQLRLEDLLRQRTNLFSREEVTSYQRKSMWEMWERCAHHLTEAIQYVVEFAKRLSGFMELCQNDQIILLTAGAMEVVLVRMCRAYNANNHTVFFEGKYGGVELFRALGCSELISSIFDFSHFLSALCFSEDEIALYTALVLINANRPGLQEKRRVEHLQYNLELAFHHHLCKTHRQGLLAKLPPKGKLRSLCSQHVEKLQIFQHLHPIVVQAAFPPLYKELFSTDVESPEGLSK
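Compounds are pin-transferred onto Drosophila Schneider cells expressing a copper-inducible Gal4–ROR gamma transactivation domain fusion. After 1 hr, copper sulfate is added to 700 uM final; luciferase is read 20 hr later.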
Gal4-VP16 FLuc = VP16 counterscreen qHTS for inhibitors of ROR gamma transcriptional activity; Drosophila S2 Gal4-VP16 UAS-luciferase, luminescence, 20 h; 310,000 tested, 3.5% active; Potency, µM (series often up to 53.6 µM), inactives show top-dose activity, negative = inhibition, actives largely listed as inhibitors; AID 2546, 2010;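 further: Gal4-VP16 expression switched on by copper sulfate through the metallothionein promoter; potency means the concentration at half of the fitted maximal effect; nearly all actives have a fitted effect of over 50% in size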
ELG1 repair inh = qHTS screen for small molecules that inhibit ELG1-dependent DNA repair in human embryonic kidney (HEK293T) cells expressing luciferase-tagged ELG1 | AID 504467, 2011 | Potency, µM (doses to about 46.1 µM), for inactives: at the highest dose activity change, negative = inhibition, most hits filed as inhibitors | 330,000 tested, 2.3% active | HEK293T ELG1-luciferase reporter, luminescence, 16 h; DNA damage induced by 5-fluorouridine; further: potency means the concentration at half of the fitted maximal effect; nearly all actives have a fitted effect of over 55% in size
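In this reporter screen, reduction of luminescence relative to DMSO vehicle indicated activity. Compounds and 5-fluorouridine were added together to 2,000 cells per well, incubated for 16 hr at 37 °C, then developed with ONE-Glo.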
An asterisk follows results filed as active; ? = inconclusive; . = no result shown; [ ] = another dose, or the depositor's remark. Unless noted, the call rests on the fitted dose curve; in most records, active means well fitted curve in the direction sought with a large enough effect; inconclusive means small, poorly fitted or top-dose-only effect, or another doubt; inactive means no such curve, though single readings can be large; an effect the other way counts as inactive or inconclusive. Unless noted, on the % scale 0 is the no-effect control and ±100 the full control effect.

SMILES	B2AR arrestin	TSHR antag	RORgamma inh	Gal4-VP16 FLuc	ELG1 repair inh
CO[C@@H]1COC(=O)[C@H]2CCCN2C(=O)[C@@H](C)COC(=O)C/C=C\[C@H]1C	.	.	3.5%[10 µM]	-14.7%[10 µM]	.
N#Cc1ccc(-c2csc(NNC(=O)c3ccccc3)n2)cc1	0.1%	-7.0	11.2µM*	?	?
Cc1c(C(=O)N2CCN(S(=O)(=O)c3cccs3)CC2)oc2ccc(F)cc12	-0.5%	.	.	.	5.17µM*
CC1C/C(=N/N=C2/NC(=O)CS2)CC(C)(C)C1 (centres undefined)	-0.5%	5.0	2.24µM*	5.01µM*	1.3%
COc1ccc(C(=O)Nc2cccc(-c3nnc(-c4ccco4)o3)c2)cc1	0.1%	-19.0	?	?	20.6µM*
CCn1c(-c2ccc(C)cc2)n[nH]c1=S	-1.7%	-8.2	8.91µM*	11.2µM*	7.9%
COC(=O)C1C2CC3c4[nH]c5cc(OC)ccc5c4CCN3CC2CC(OC)C1OC (centres undefined)	.	.	-6.6%	1.5%	.
O=C(C#Cc1cccc([N+](=O)[O-])c1)c1ccccc1	-0.2%	-45.4	2.82µM*	3.16µM*	?
CCC1=NN(C(=O)C(=O)Nc2ccc(OC)cc2)C(O)(C(F)(F)F)C1 (centres undefined)	0.2%	43.7	?	-22.4%	?
CCCOc1ccc(Oc2ccc(S(=O)(=O)N3CCN(C)CC3)cn2)cc1	0.1%	12.1	.	.	?
CN(C)c1cc(-c2ccccc2)nc(-c2ccccc2)n1	-2.4%	-1.0	6.5%	0.2%	?
COc1ccc(-n2c(=O)c(-c3cccc(C#N)c3)nc3cnc(N4CCNCC4)nc32)cc1	.	.	16.0%	-2.4%	.
COc1ccc(C(=O)OC2CC3CC[C@H](C2)N3C(C)=O)cc1OC (some centres undefined)	.	.	-0.1%	3.5%	.
Cc1cc(/C=N/NC(=O)c2ccncc2)c(C)n1-c1cccc(C(F)(F)F)c1	-0.7%	7.2	?	?	4.7%
O=C1c2ccccc2C(=O)c2c1cccc2N1CCCC1	-0.3%	-6.8	11.2µM*	?	20.4%
NC(=O)n1c(O)c(C(=O)c2cccs2)c2cc(Cl)ccc21	.	.	-8.4%	-3.3%	.
COc1ccc(CN2CC(C(=O)NCCCN3CCCCC3)CC2=O)cc1 (centres undefined)	-0.1%	6.1	-9.5%	1.8%	15.4%
Cc1ccc(C)c2[nH]c(=O)c(CN(CCN3CCOCC3)Cc3nnnn3CC3CCCO3)cc12 (centres undefined)	-0.1%	5.6	-21.5%	-0.7%	16.4µM*
CCOc1ccc(OCCCCn2cnc3ccccc3c2=O)cc1	0.3%	5.5	30.5%	-4.4%	16.4µM*
O=C(/C=C/c1cccs1)Nc1scc(-c2ccccc2)c1C(=O)O	0.1%	3.3	10µM*	12.6µM*	?
COc1ccc(S(=O)(=O)N2CCCCC2)cc1NC(=O)CNc1ccccc1C(C)=O	-1.7%	-15.4	.	.	?
N#Cc1ccc(CS(=O)(=O)c2ccccc2)cc1	.	.	-4.9%	-14.0%	.
COC(=O)c1ccc(C(NC(=O)OCc2ccccc2)/C(I)=C/[C@@H](C)C(=O)NCc2ccc(C)o2)cc1 (some centres undefined)	.	.	?	12.5%	.
COc1cc(C(=S)N2CCOCC2)ccc1OS(=O)(=O)c1ccc(NC(C)=O)cc1	-0.8%	-14.5	13.1%	-7.8%	11.6µM*
COc1ccc(/C=N/Nc2ncnc3sc(C)c(C)c23)cc1	-0.5%	-16.8	?	4.47µM*	11.0%
SMILES	B2AR arrestin	TSHR antag	RORgamma inh	Gal4-VP16 FLuc	ELG1 repair inh
CS(=O)(=O)c1ccc(-c2csc(N3CCC(C(N)=O)CC3)n2)cc1	.	26.2	.	.	.
Cc1ccc(/C=c2\sc3n(c2=O)CN(c2ccc(Br)cc2)CN=3)o1	0.2%	8.4	-19.8%	-3.3%	5.0%
Cc1ccc(/C=c2\s/c(=C(/C#N)C(=O)N3CCCC3)n(Cc3ccco3)c2=O)s1	2.4%	0.1	?	-15.0%	12.6µM*
Cc1ccc(S(=O)(=O)Nc2ccc(O)c3ncccc23)cc1	0.0%	12.4	2.51µM*	?	3.26µM*
Cn1ccnc1C1CCCCN1Cc1nc(Cc2cccc(C(F)(F)F)c2)no1 (centres undefined)	3.0%	-8.6	7.08µM*	?	-17.0%
CCCCNC(=S)N/N=C/c1ccc(C)s1	-0.1%	-6.6	1µM*	2.51µM*	?
O=C(COC(=O)c1cc([N+](=O)[O-])ccc1N1CCOCC1)Nc1cc(F)ccc1F	0.4%	-0.6	.	.	23.1µM*
CC(C)N(C(=O)CS(=O)(=O)c1ccc(Cl)c(Cl)c1)C(C)C	-0.3%	-4.4	38.4%	0.0%	-14.9%
CC(=O)c1cccc(NC(=S)NCCc2ccc(F)cc2)c1	-0.1%	-8.3	?	-14.0%	?
CCc1nnc(N/N=C/c2c(Cl)cccc2Cl)n1N	-0.2%	8.1	?	?	20.0%
O=C(NN=C1CCCC1)c1n[nH]c2c1CCCC2	0.0%	4.9	-19.4%	-2.2%	?
Cc1cc2c(c(=O)o1)C1O[C@](CCCCN3C(=O)c4ccccc4C3=O)(Cc3cc(C#N)ccc31)O2	-0.2%[9.22 µM]	.	4.8%[10 µM]	0.7%[10 µM]	.
c1cc2[nH]snc2c2nc(C3CC3)nc12	0.3%	-0.1	10.3%	4.5%	5.8µM*
O=P1(O)OP(=O)(O)OP(=O)(O)O1.[Al]	.	.	11.5%	-4.0%	.
O=C(C1CCN(S(=O)(=O)c2cccnc2)CC1)N1CCN(c2cccc(Cl)c2)CC1	-0.4%	-15.1	-13.0%	?	20.6µM*
O=C(O)CCSc1nc2ccccc2s1	-0.2%	-12.1	1.78µM*	-9.1%	-19.1%
Cc1ccc(-n2c(C)cc(/C=N/NC(=O)CC3(C)OCCO3)c2C)cc1	1.5%	-2.0	-22.4%	?	?
CC1(c2ccc3ccccc3c2)NC(=O)N(CC(=O)Nc2ncccc2O)C1=O (centres undefined)	-0.1%	0.1	.	.	10.3%
CCCCCCCCCCCCCCCC(=O)OCC(O)C1OC(=O)C(O)=C1O (centres undefined)	.	.	3.7%	-0.2%	.
CC1(C)O[C@H]2C[C@@H]3[C@H]4CCC5=CC(=O)CC[C@@]5(C)[C@]4(F)[C@@H](O)C[C@@]3(C)[C@@]2(C(=O)CCl)O1	.	.	-32.4%[2.98 µM]	-15.1%[17 µM]	.
CCc1cccc(CC)c1NC(=S)NCCc1c(C)[nH]c2ccccc12	-0.3%	-0.6	?	7.08µM*	?
O=C(CCN1CCc2ccccc2CC1)c1ccc2c(c1)OCCO2	-0.3%	-24.9	6.31µM*	3.98µM*	-7.3%
CS(=O)(=O)N1CCC(C(=O)Nc2ccccc2Sc2ccccc2)CC1	0.1%	-0.8	?	5.62µM*	10.5%
Cc1ccc(CC2S/C(=N/c3ccccn3)NC2=O)cc1 (centres undefined)	-0.1%	-1.9	2.82µM*	3.55µM*	?
